Bioassay records (PubChem BioAssay)
In the library only some 4% were active in any assay of this set; here they are far more common.
TIM10 inh = TIM10 yeast growth inhibition. S. cerevisiae TIM10 strain growth, BacTiter-Glo luminescence, 24 h. inhibition, % at 10 µM. 330,000 compounds, 1.4% hits. AID 463195;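 active = inhibition of 40% or more at the single tested concentration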;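 also: wild-type TIM10 isogenic control strain grown at permissive 25 °C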
tim23-1 inh = growth inhibitors of tim23-1 mutant yeast | AID 463212 | inhibition, % at 20 µM | 330,000 compounds, 1.3% hits | S. cerevisiae tim23-1 growth, BacTiter-Glo luminescence, 24 h;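 active = growth inhibition of the mutant yeast at or above 50%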;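 also: temperature-sensitive mutant grown at 25 °C; plate controls were DMSO-treated mutant yeast for no effect and medium wells lacking yeast for full effect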
tim10-1 inh = growth inhibitors of tim10-1 mutant yeast. inhibition, % at 20 µM. 330,000 compounds, 2.2% hits. S. cerevisiae tim10-1 ts strain growth, BacTiter-Glo, 24 h. AID 463190;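 active = inhibition of at least 40%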;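 also: mutant grown at 25 °C; 0% = DMSO wells with yeast and 100% = wells holding no yeast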
NLRP3 yeast inh = blocks the NALP3 inflammasome reconstituted in yeast. Yeast reconstituted NLRP3/ASC/caspase-1, beta-gal luminescence, 24 h. inhibition, % at 10 µM. 330,000 compounds, 0.39% hits;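 active = inhibition of 50% or more; inactive = inhibition below 50%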;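 also: plate controls were induced DMSO wells for no effect and uninduced yeast grown without galactose for full effect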
NALP1 yeast inh = NALP1 inhibition | inhibition, % at 10 µM | S. cerevisiae NALP1/ASC/caspase-1 growth, X-gal OD620, 72 h | 280,000 compounds, 0.61% hits; in the data active = inhibition mostly above about 24%, no sharp cut-off; inactive = mostly below about 32%
NALP3 confirm = NALP3 inhibition confirmation in yeast; shares compounds with NLRP3 yeast inh; yeast expressing human NALP3, luminescence; inhibition, % at 10 µM; 1,300 compounds, 81% hits; in the data active = inhibition above about 48%
Casp1 ASC ctr = caspase-1-ASC yeast counter-screen hit; shares compounds with NLRP3 yeast inh; yeast expressing Caspase-1-ASC, luminescence counter screen; inhibition, % at 10 µM; 1,000 compounds, 66% hits
NALP3 retest = yeast NALP3 inhibition, confirmed on retest; shares compounds with NLRP3 yeast inh; yeast expressing human NALP3, luminescence read-out; inhibition, % at 10 µM; 1,000 compounds, 53% hits; AID 488794
tim10-1 conf = confirmation of tim10-1 mutant yeast growth inhibitors. shares compounds with tim10-1 inh. S. cerevisiae tim10-1 ts strain growth, BacTiter-Glo, 24 h. inhibition, % at 20 µM. 7,400 compounds, 56% hits. AID 463213;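 active = inhibition of yeast growth at or above a set limit in either of two repeat tests at 20 µM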;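 also: tim10-1 mutant grown at permissive 25 °C to find synthetic lethal compounds; 0% = DMSO yeast wells and 100% = medium wells without yeast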
* = called active by the depositor; x = not tested or not shown. Rule as the data show it, unless noted: active = inhibition above about 50%; inactive = the rest.

SMILES	TIM10 inh	tim23-1 inh	tim10-1 inh	NLRP3 yeast inh	NALP1 yeast inh	NALP3 confirm	Casp1 ASC ctr	NALP3 retest	tim10-1 conf
CN(C)CCCN(C(=O)c1ccc(S(=O)(=O)N2CCc3ccccc32)cc1)c1nc2ccc(Cl)cc2s1	18.9	21.7	43.5*	10.4	21.6	x	x	x	34.2*
CC1(C)CC(=O)C2=C(C1)OC1=C(C(=O)CC(C)(C)C1)C2c1ccc(O)cc1O	36.1	46.0	44.4*	56.1*	-6.2	55.8*	57.2*	42.1	35.4*
COc1ccc(NC(=O)CC2C(=O)N(c3cccc(C)c3)C(=O)N2C2CCCCC2)cc1 (centres undefined)	11.5	23.0	40.0	-14.3	-3.9	x	x	x	23.3
C/C(=N\NC(=O)c1ccc(Cl)c(Cl)c1)c1ccccn1	23.2	49.1	51.9*	52.6*	7.1	79.7*	x	x	47.3*
Cc1nc2ccc(Nc3nc4cc(S(=O)(=O)N5CCOCC5)ccc4o3)cc2s1	37.6	32.9	44.6*	-101.4	0.2	-50.0	-33.6	-0.6	33.8*
N/C(=N\N=C/c1ccc(F)cc1)N/N=C\c1ccc(F)cc1	30.5	48.9	44.0*	63.9*	-10.1	76.2*	69.9*	64.7*	-71.8
Cc1noc(C)c1CSc1nc2[nH]ncc2c(=O)n1-c1ccccc1	-6.1	10.3	13.9	17.0	4.6	x	x	x	x
CCCCCCCCCCCCCCCC(=O)OC(CC(=O)O)C[N+](C)(C)C (centres undefined)	4.5	4.4	63.9*	57.0*	x	45.2	67.0*	44.6	22.2
C/C(=N/NC(=O)c1ccc(C(C)(C)C)cc1)c1ccccn1	3.8	40.6	47.0*	65.7*	x	55.0*	83.2*	78.7*	15.0
COc1ccc(S(=O)(=O)N2CCN(C(=O)c3cnc(C)cn3)CC2)cc1	-12.8	-7.3	-11.0	7.1	6.4	x	x	x	x
CCc1nn(CCCC(=O)N2CCc3ccccc3C2)c(=O)c2cc3occc3n12	7.4	12.2	3.0	0.1	17.1	x	x	x	x
CCN(CC)CCCN(C(=O)c1ccco1)c1nc(-c2ccc(Cl)cc2)cs1	15.0	16.9	40.7*	51.1*	22.0	54.3*	46.5	38.0	23.4
O=C1c2ccccc2C(=O)N1CC1c2ccccc2CCN1S(=O)(=O)c1cnc[nH]1 (centres undefined)	7.2	-2.8	10.7	11.7	2.0	x	x	x	x
CNC(=O)c1nnsc1S(=O)(=O)c1ccc(Cl)cc1	22.8	32.4	57.9*	59.5*	89.7*	66.7*	65.1*	46.7	46.5*
CCCCc1ccc(NC(=S)NCc2ccc(OC)cc2)cc1	33.6	24.8	45.7*	50.3*	-4.0	72.5*	55.1*	34.9	-16.2
Cn1c(/C=N/Nc2nc3ccccc3[nH]2)nc2ccccc21	22.6	46.0	40.8*	51.3*	-13.5	74.3*	8.8	22.4	23.9
COC(=O)c1ccccc1NC(=O)c1sc(N)nc1C	-13.2	-8.3	14.3	27.9	38.1	x	x	x	x
CSc1cccc(CN2CCCC(CNC(=O)c3ccco3)C2)c1 (centres undefined)	-2.8	-13.0	-24.0	7.5	5.7	x	x	x	x
COc1cccc(CNC(=O)c2cc3c(cc2Cl)N2CCCCCC2=NS3(=O)=O)c1	-7.5	2.0	-11.5	3.1	x	x	x	x	x
CC(=O)c1ccc(NC(=O)COC(=O)/C=C/c2cccs2)cc1	-6.8	7.1	7.4	13.2	x	x	x	x	x
CN(C)CCCn1c2c(c(SCC(=O)Nc3ccc4c(c3)OCCO4)nc1=O)CCC2	-0.5	-8.5	8.4	-2.3	x	x	x	x	x
Oc1ccc2ccccc2c1/C=N/n1cnnc1	5.3	10.6	5.2	6.4	2.1	x	x	x	x
CCOC(CNC(=O)C(=O)Nc1cc2c3c(c1)CCC(=O)N3CCC2)OCC	4.5	8.4	-1.2	-2.4	24.6	x	x	x	x
CCOc1ccc(N=c2scc(-c3ccccc3)n2CCO)cc1	13.1	21.7	23.6	18.0	6.7	x	x	x	x
O=C(Oc1ccc2c(c1)OCO2)C12CC3CC(CC(C3)C1)C2	7.2	32.3	13.9	21.3	26.5	x	x	x	x
COc1ccc(CNc2nc(-c3cccnc3)nn2S(C)(=O)=O)cc1	4.4	-9.7	-1.0	24.4	-1.3	x	x	x	x
